Test results: PubChem BioAssay (NCATS)
Inconclusive results are not listed. Calls of active or inactive are those of the source. The call rests on the fitted dose curve; in most records, active means well fitted curve in the direction sought with a large enough effect; inconclusive means small, poorly fitted or top-dose-only effect, or another doubt; inactive means no such curve, though single readings can be large; an effect the other way counts as inactive or inconclusive.

How the values were obtained:
[1] = Quantitative High-Throughput drug screen in 47 multiple myeloma cell lines against the NCATS MIPE library collection: JIM3_ECACC cell viability assay (AID 1918963; further: nearly all actives have a fitted effect of over 35% in size)
How it was run: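 qHTS of the MIPE 4.0 collection: 500 myeloma cells/well, 48 h drug exposure at 37C in 5% CO2, then CellTiter-Glo for 5 min at room temperature before luminescence reading.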

[2] = Quantitative High-Throughput drug screen in 47 multiple myeloma cell lines against the NCATS MIPE library collection: H1112_PLB cell viability assay (AID 1918967; further: nearly all actives have a fitted effect of over 30% in size; further: potency means the concentration at half of the fitted maximal effect)
How it was run: (§1)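 CellTiter-Glo ATP luminescence gave viability after 48 h compound treatment at 37C of 500 multiple myeloma cells per well. Normalisation used DMSO-only wells as 100% and media-only wells as 0% viability; primary qHTS of approved and investigational drugs.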

[3] = Quantitative High-Throughput drug screen in 47 multiple myeloma cell lines against the NCATS MIPE library collection: KMS27_JCRB cell viability assay (AID 1918970); further: nearly all actives have a fitted effect of over 30% in size; further: potency means the concentration at half of the fitted maximal effect
How it was run: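 Luminescent ATP read-out (CellTiter-Glo, 5 min at room temperature) after 48 h compound exposure of 500 KMS27_JCRB cells per well; DMSO wells define full viability and media-only wells zero.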

[4] = Quantitative High-Throughput drug screen in 47 multiple myeloma cell lines against the NCATS MIPE library collection: KMS12BM_JCRB cell viability assay (AID 1918971); further: nearly all actives have a fitted effect of over 35% in size; further: potency means the concentration at half of the fitted maximal effect
How it was run: (§2)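 Myeloma cell lines, 500 cells per well, exposed to MIPE 4.0 library compounds for 48 h at 37C, 5% CO2. Viability from ATP by CellTiter-Glo luminescence; normalised to DMSO (100%) and media-only (0%) wells.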

[5] = Quantitative High-Throughput drug screen in 47 multiple myeloma cell lines against the NCATS MIPE library collection: KMS12PE_JCRB cell viability assay (AID 1918972); further: nearly all actives have a fitted effect of over 30% in size; further: potency means the concentration at half of the fitted maximal effect
How it was run: (§3)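 Luminescent ATP measurement with CellTiter-Glo gives viability, scaled between DMSO-only wells (100%) and media-only wells (0%). Cells, 500 per well, faced library compounds for 48 hours at 37C.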

[6] = Quantitative High-Throughput drug screen in 47 multiple myeloma cell lines against the NCATS MIPE library collection: OCIMY1_PLB cell viability assay (AID 1918979); further: nearly all actives have a fitted effect of over 35% in size; further: potency means the concentration at half of the fitted maximal effect
How it was run: (§4)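 qHTS format: cells plated (500/well), pin-dosed with MIPE 4.0 compounds, kept 48 h at 37 °C. Readout was CellTiter-Glo luminescence, median RLU.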

[7] = Quantitative High-Throughput drug screen in 47 multiple myeloma cell lines against the NCATS MIPE library collection: MM1S_ATCC cell viability assay (AID 1918980); further: nearly all actives have a fitted effect of over 45% in size; further: potency means the concentration at half of the fitted maximal effect
How it was run: as §4

[8] = Quantitative High-Throughput drug screen in 47 multiple myeloma cell lines against the NCATS MIPE library collection: LP1_DSMZ cell viability assay (AID 1918982); further: nearly all actives have a fitted effect of over 35% in size; further: potency means the concentration at half of the fitted maximal effect
How it was run: as §4

[9] = Quantitative High-Throughput drug screen in 47 multiple myeloma cell lines against the NCATS MIPE library collection: INA6_PLB cell viability assay (AID 1918965; further: nearly all actives have a fitted effect of over 55% in size; further: potency means the concentration at half of the fitted maximal effect)
How it was run: as §3

[10] = Quantitative High-Throughput drug screen in 47 multiple myeloma cell lines against the NCATS MIPE library collection: JJN3_DSMZ cell viability assay (AID 1918966; further: potency means the concentration at half of the fitted maximal effect; nearly all actives have a fitted effect of over 50% in size)
How it was run: as §1

[11] = Quantitative High-Throughput drug screen in 47 multiple myeloma cell lines against the NCATS MIPE library collection: Karpas25_ECACC cell viability assay (AID 1918968; further: nearly all actives have a fitted effect of over 35% in size; further: potency means the concentration at half of the fitted maximal effect)
How it was run: as §1

[12] = Quantitative High-Throughput drug screen in 47 multiple myeloma cell lines against the NCATS MIPE library collection: KMS26_JCRB cell viability assay (AID 1918975); further: nearly all actives have a fitted effect of over 45% in size; further: potency means the concentration at half of the fitted maximal effect
How it was run: as §2

[13] = Quantitative High-Throughput drug screen in 47 multiple myeloma cell lines against the NCATS MIPE library collection: MMM1_PLB cell viability assay (AID 1918976); further: nearly all actives have a fitted effect of over 35% in size; further: potency means the concentration at half of the fitted maximal effect
How it was run: as §4

[14] = Quantitative High-Throughput drug screen in 47 multiple myeloma cell lines against the NCATS MIPE library collection: MOLP8_DSMZ cell viability assay (AID 1918977); further: nearly all actives have a fitted effect of over 45% in size; further: potency means the concentration at half of the fitted maximal effect
How it was run: as §4

[15] = Quantitative High-Throughput drug screen in 47 multiple myeloma cell lines against the NCATS MIPE library collection: NCIH929_DSMZ cell viability assay (AID 1918978); further: nearly all actives have a fitted effect of over 35% in size; further: potency means the concentration at half of the fitted maximal effect
How it was run: as §4

[16] = Quantitative High-Throughput drug screen in 47 multiple myeloma cell lines against the NCATS MIPE library collection: JIM1_ECACC cell viability assay (AID 1918964)
How it was run: as §1

[17] = Quantitative High-Throughput drug screen in 47 multiple myeloma cell lines against the NCATS MIPE library collection: MM1R_ATCC cell viability assay (AID 1918981); further: nearly all actives have a fitted effect of over 35% in size; further: potency means the concentration at half of the fitted maximal effect
How it was run: as §4

[18] = Quantitative High-Throughput drug screen in 47 multiple myeloma cell lines against the NCATS MIPE library collection: KMS20_JCRB cell viability assay (AID 1918973); further: nearly all actives have a fitted effect of over 45% in size; further: potency means the concentration at half of the fitted maximal effect
How it was run: as §1

[19] = Quantitative High-Throughput drug screen in 47 multiple myeloma cell lines against the NCATS MIPE library collection: KMS21BM_JCRB cell viability assay (AID 1918974); conditions: ATP luminescence, 48 h; viability: at 45.8 µM (top of the series) unless noted; further: potency means the concentration at half of the fitted maximal effect
How it was run: as §1

Measured: Potency

CC(C)(O)CCc1ccc(OCc2cc(-c3cccc(OC(F)F)c3)c3ncccc3c2)cc1
inactive: [1] | [3] | [4] | [5] | [6] | [8]
active: [2] 20.9 µM | [7] 14.8 µM

Cc1ccc(S(=O)(=O)Nc2cc(Cl)ccc2C(=O)Nc2nc(-c3ccccc3)cs2)cc1
active: [9] 8.33 µM | [10] 18.7 µM | [11] 5.26 µM | [4] 16.6 µM | [5] 2.64 µM | [12] 18.7 µM | [13] 7.43 µM | [14] 20.9 µM | [7] 14.8 µM | [8] 9.35 µM

NC(=O)c1cccc2cn(-c3ccc([C@@H]4CCCNC4)cc3)nc12
inactive: [11] | [3] | [14] | [8]
active: [9] 14.8 µM | [2] 20.9 µM | [15] 20.9 µM

CC(C)c1noc(N2CCC(COc3ccc(-c4ccc(S(C)(=O)=O)cc4)nc3)CC2)n1
inactive: [16] | [2] | [7]
active: [9] 1.87 µM | [11] 1.48 µM | [5] 0.418 µM | [13] 9.35 µM | [14] 0.418 µM | [17] 13.2 µM

C1Cc2[nH]nc(-c3nn[nH]n3)c2C1
inactive: [9] | [2] | [11] | [3] | [4] | [5] | [12] | [15] | [7] | [17] | [8]

Cc1c(NC(=O)OC[C@@H]2COCCN2)cn2ncnc(Nc3ccc4c(cnn4Cc4cccc(F)c4)c3)c12
active: [11] 7.43 µM | [3] 20.9 µM | [5] 18.7 µM | [18] 1.87 µM | [15] 18.7 µM
inactive: [6]

COc1ccc2c(OCc3nnc4ccc(-c5ccccc5)nn34)ccnc2c1
inactive: [1] | [2] | [11] | [13] | [15] | [6] | [7] | [17] | [8]

Cn1cc(-c2ccncc2)c(-c2ccc(OCc3ccc4ccccc4n3)cc2)n1
active: [9] 3.32 µM | [10] 3.72 µM | [11] 1.48 µM | [4] 18.7 µM | [5] 5.9 µM | [19] 3.32 µM | [12] 7.43 µM | [13] 2.96 µM | [6] 16.6 µM | [7] 14.8 µM | [17] 10.5 µM

CC(C)(C)c1cc(NC(=O)Nc2ccc(-c3cn4c(n3)sc3cc(OCCN5CCOCC5)ccc34)cc2)no1
inactive: [19] | [15] | [7]
active: [9] 3.32 µM | [11] 13.2 µM | [12] 18.7 µM

COc1c(N2C[C@@H]3CCCN[C@H]3C2)c(F)cc2c(=O)c(C(=O)O)cn(C3CC3)c12
active: [3] 18.7 µM | [4] 14.8 µM
inactive: [2] | [5] | [18] | [13] | [15] | [17]

O=C(c1cncc(Br)c1)N1CCC(N2CCCC2)CC1
inactive: [1] | [2] | [5] | [18] | [12] | [13] | [14] | [15] | [7] | [17] | [8]

Cc1nc2cnc3ccc(C#Cc4cccnc4)cc3c2n1-c1ccc(C(C)(C)C#N)cc1
active: [9] 0.0833 µM | [10] 0.935 µM | [2] 0.166 µM | [11] 0.0264 µM | [18] 0.0148 µM | [12] 1.32 µM | [13] 0.148 µM | [15] 0.0264 µM | [6] 1.48 µM | [7] 0.0743 µM | [17] 0.166 µM | [8] 0.0833 µM

N#Cc1c(O)c2c(-c3ccc(-c4ccccc4O)cc3)csc2[nH]c1=O
inactive: [1] | [2] | [11] | [3] | [5] | [12] | [14] | [15] | [6] | [17] | [8]
active: [4] 5.26 µM | [7] 16.6 µM
